Each structure is given as a SMILES string. Active and inactive are the calls of the source.

The subject of assay [1] is Human papillomavirus type 1a protein E7 (residues 44-93). Nature of the assay: HPV1a E7 fragment binders on microarrays, primary screen, biochemical, small-molecule microarray, residues 44-93, 635 nm fluorescence (AID 1108).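 Also: E7 fragment applied at 1 µg/mL in TBST for 1 h at 4 C; score combines spot fluorescence with its signal to noise ratio.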 The settings on record: small-molecule microarray binding, fluorescence 635 nm; higher = more signal.
Assay [2] is described as follows: modulators of HCV replicon luciferase signal, primary screen, HCV replication inhibitor project, Huh7 cells, luciferase reporter (AID 1109).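 Also: huh7 hepatoma cells harbouring a luciferase neomycin HCV replicon reporter; luciferase luminescence as measure of HCV replicon replication; test concentration not given here.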 The settings on record: 48 h, higher = more signal. A general note: A replicon is a self-replicating genome or part of one, used to study replication in cells.
In assay [3] the target is Left-right determination factor 2 (Homo sapiens) (UniProt O00292). Kind of assay: LEFTY2 binders on small-molecule microarrays, primary screen, biochemical, small-molecule microarray, 635 nm fluorescence scan (AID 1110). The conditions noted are these: LEFTY2 binding, higher = more signal.
Sequence of Left-right determination factor 2 (Homo sapiens) (O00292 whole entry, looked up): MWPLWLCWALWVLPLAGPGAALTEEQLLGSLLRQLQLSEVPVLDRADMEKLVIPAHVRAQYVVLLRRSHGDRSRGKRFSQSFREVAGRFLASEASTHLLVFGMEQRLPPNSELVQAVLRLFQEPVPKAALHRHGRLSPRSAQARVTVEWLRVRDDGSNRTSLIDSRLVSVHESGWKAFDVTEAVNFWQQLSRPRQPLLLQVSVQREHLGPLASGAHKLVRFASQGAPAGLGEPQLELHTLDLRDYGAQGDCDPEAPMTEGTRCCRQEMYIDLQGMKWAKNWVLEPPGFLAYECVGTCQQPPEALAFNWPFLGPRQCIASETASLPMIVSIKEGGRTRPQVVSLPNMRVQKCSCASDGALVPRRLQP
The target of assay [4] is Calmodulin-1 (Homo sapiens) (UniProt P0DP23). Nature of the assay: CALM1 binders on microarrays, EGTA buffer, profiling panel, biochemical, small-molecule microarray, Cy5-labelled CALM1 (AID 1111).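 Also: labelled calmodulin applied in Tris saline Tween buffer holding calcium plus EGTA and DTT.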 The conditions noted are these: Cy5-CALM1 binding fluorescence, higher = more signal.
Assay [5] has the same target. Nature of the assay: calcium-bound CALM1 binders on microarrays, profiling panel, artefact control for SMM control-protein annotation, biochemical, small-molecule microarray, Cy5-labelled CALM1, plus calcium (AID 1112).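 Also: score merges spot fluorescence with signal to noise from triplicate slides.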 The conditions noted are these: Cy5-CALM1 binding fluorescence, higher = more signal.
Assay [6] can be described thus: small-molecule microarray binders of probe aWnt5a, primary screen, biochemical, biotinylated probe, 635/667 nm fluorescence (AID 1113).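 Also: score merges 667 nm fluorescence intensity with signal-to-noise per printed feature.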 The conditions noted are these: higher = more signal.
Assay [7] in a line: small-molecule microarray binders of probe aShh, primary screen, biochemical, biotinylated probe, 635/667 nm fluorescence (AID 1114).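 Also: probe is biotin-labelled aShh protein from a stem cell growth factor screen; measures binding of labelled protein to compounds printed on the slide; score merges feature fluorescence at 667 nm with signal-to-noise.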 The conditions noted are these: higher = more signal.
Assay [8] can be described thus: small-molecule microarray binders of probe aNog, primary screen, biochemical, biotinylated probe, 635/667 nm fluorescence (AID 1115).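 Also: probe is biotinylated aNog protein used at 0.15 µg/mL for 1 h at 4 C; z-score combines 667 nm fluorescence of each spot with its signal to noise.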 The settings on record: higher = more signal.
Assay [9] deals with Torsin-1A-interacting protein 1 (Homo sapiens) (UniProt Q5JTV8). Kind of assay: LAP1 binders from COS7 cell lysate, primary screen, small-molecule microarray, 635/667 nm fluorescence (AID 1116). The settings on record: COS7-hLAP1 lysate binding, 635 nm fluorescence, higher = more signal.
Sequence of Torsin-1A-interacting protein 1 (Homo sapiens) (Q5JTV8 whole entry, looked up): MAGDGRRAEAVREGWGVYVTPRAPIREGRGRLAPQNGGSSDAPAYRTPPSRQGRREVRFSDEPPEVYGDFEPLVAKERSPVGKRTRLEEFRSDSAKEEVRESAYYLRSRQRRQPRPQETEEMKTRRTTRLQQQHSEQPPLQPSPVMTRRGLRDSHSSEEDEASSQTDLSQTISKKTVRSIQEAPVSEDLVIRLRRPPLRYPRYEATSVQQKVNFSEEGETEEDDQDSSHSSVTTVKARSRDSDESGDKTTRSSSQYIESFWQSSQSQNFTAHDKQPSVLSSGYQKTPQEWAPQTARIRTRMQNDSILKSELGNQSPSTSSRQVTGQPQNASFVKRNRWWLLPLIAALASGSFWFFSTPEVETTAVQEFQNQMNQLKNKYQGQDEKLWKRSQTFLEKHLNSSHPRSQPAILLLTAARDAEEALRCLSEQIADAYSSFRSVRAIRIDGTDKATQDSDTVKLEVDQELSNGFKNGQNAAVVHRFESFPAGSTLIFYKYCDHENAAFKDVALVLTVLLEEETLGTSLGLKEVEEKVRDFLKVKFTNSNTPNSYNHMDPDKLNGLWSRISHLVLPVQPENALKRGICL
Assay [10] has as its target Alpha-bungarotoxin (Bungarus multicinctus) (UniProt P60615). Kind of assay: alpha-bungarotoxin binders on microarray, profiling panel, artefact control for SMM control protein annotation, biochemical, small-molecule microarray, Alexa647 label, 635/667 nm fluorescence (AID 1117). The conditions noted are these: alpha-BTX-A647 binding fluorescence, higher = more signal.
In assay [11] the target is Albumin (Bos taurus) (UniProt P02769). Nature of the assay: bovine serum albumin binders on microarray, profiling panel, artefact control for SMM control protein annotation, biochemical, small-molecule microarray, Alexa647 label, 635/667 nm fluorescence (AID 1118).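 Also: score merges 667 nm emission intensity and signal-to-noise per printed compound spot.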 The conditions noted are these: BSA-A647 binding, fluorescence 635 nm, higher = more signal.
Sequence of Albumin (Bos taurus) (P02769 whole entry, looked up): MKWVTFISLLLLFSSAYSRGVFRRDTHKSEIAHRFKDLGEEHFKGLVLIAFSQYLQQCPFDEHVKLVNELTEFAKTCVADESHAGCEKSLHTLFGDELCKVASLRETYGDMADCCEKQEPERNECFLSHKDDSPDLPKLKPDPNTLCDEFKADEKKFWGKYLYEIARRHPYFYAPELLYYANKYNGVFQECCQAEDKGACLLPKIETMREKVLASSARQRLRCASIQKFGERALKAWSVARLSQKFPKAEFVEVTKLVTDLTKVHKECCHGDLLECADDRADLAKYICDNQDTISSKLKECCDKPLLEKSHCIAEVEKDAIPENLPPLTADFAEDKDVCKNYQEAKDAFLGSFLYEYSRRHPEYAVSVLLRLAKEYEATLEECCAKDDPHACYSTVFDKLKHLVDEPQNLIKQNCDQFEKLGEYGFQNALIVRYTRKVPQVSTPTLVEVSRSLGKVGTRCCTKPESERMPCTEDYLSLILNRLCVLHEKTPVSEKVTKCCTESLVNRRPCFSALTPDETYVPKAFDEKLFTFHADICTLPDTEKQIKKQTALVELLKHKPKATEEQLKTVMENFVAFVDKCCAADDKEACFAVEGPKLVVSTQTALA
Assay [12] can be described thus: small-molecule microarray binders of probe aXIP, primary screen, biochemical, NeuroSMM set, 635/667 nm fluorescence (AID 1119).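 Also: probe is the protein aXip251-270 applied at 1 µg/mL to compound-printed slides; binding of probe to printed compounds measured as 667 nm fluorescence plus signal to noise.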 The settings on record: higher = more signal, called active from +8 up or from −8 down.
A short description of assay [13]: small-molecule binders of probe aNOTCH3, primary screen, biochemical, small-molecule microarray, 635/667 nm fluorescence (AID 1120).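 Also: probe is a biotin-tagged antibody raised against NOTCH3 rather than NOTCH3 protein; score merges spot fluorescence near 667 nm with spot signal to noise.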 The conditions noted are these: higher = more signal.
Assay [14] is described as follows: small-molecule binders of probe aNOTCH2, primary screen, biochemical, small-molecule microarray, 635/667 nm fluorescence (AID 1121).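 Also: score merges feature fluorescence read at 667 nm with its signal to noise.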 The conditions noted are these: higher = more signal.
In assay [15] the target is Carbonic anhydrase 2 (Homo sapiens) (UniProt P00918). Nature of the assay: CAII small-molecule binders, profiling panel, biochemical, small-molecule microarray, Alexa647-labelled CAII (AID 1122). The conditions noted are these: CAII-A647 binding fluorescence, higher = more signal.
A short description of assay [16]: COS7 lysate on small-molecule microarray, probe aHis, 635 nm (AID 1123).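 Also: z-score combines 667nm fluorescence intensity with signal-to-noise per printed compound spot.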 The conditions noted are these: COS7 cell lysate, fluorescence, higher = more signal.
Assay [17] can be described thus: compound binding in COS7 lysate, probe aLAP1, primary screen, cell lysate, small-molecule microarray (AID 1124).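 Also: lysate comes from COS7 cells expressing LAP1 and is applied at 0.3 µg/mL; score merges spot fluorescence near 667 nm with signal-to-noise over triplicate slides.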 The conditions noted are these: probe aLAP1, fluorescence, higher = more signal.
The test system of assay [18] is Sam68 (KHDRBS1). Kind of assay: Sam68 small-molecule binders, primary screen, biochemical, small-molecule microarray, 635 nm fluorescence (AID 1125).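 Also: score merges 667 nm channel intensity with signal to noise over triplicate slides.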 The settings on record: small-molecule microarray binding, higher = more signal.
For assay [19], the system named is Chordin-like protein 2 (CHRDL2). Kind of assay: CHRDL2 small-molecule binders, primary screen, biochemical, small-molecule microarray, 635 nm fluorescence (AID 1126).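 Also: printed compound slides probed with Chrdl2 protein at 4 µg/mL for 1 h at 4 C; score merges 667 nm emission intensity with signal to noise over three replicate slides.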 The conditions noted are these: small-molecule microarray binding, fluorescence 635 nm; higher = more signal.
For assay [20], the target named is Concanavalin-A (Canavalia ensiformis) (UniProt P02866). Kind of assay: ConA small-molecule binders, primary screen, artefact control for SMM control protein annotation, biochemical, small-molecule microarray, Alexa647 label, 635 nm (AID 1127).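 Also: z combines 667 nm emission intensity with signal-to-noise across three replicate slides.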 The settings on record: ConA-A647 binding fluorescence, higher = more signal.
Sequence of Concanavalin-A (Canavalia ensiformis) (P02866 whole entry, looked up): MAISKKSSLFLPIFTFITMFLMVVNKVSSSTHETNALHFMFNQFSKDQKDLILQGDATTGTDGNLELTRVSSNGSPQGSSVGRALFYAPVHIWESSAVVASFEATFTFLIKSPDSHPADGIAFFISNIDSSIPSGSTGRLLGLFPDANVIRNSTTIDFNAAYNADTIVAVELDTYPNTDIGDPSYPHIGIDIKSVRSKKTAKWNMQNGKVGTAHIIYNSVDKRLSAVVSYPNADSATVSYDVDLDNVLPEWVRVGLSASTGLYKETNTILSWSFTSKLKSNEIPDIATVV

Sequence of Alpha-bungarotoxin (Bungarus multicinctus) (P60615 whole entry, looked up): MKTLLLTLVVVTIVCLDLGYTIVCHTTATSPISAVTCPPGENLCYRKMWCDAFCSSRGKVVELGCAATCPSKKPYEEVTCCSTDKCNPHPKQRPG

Take `CCOc1cc(C(O)C2C=CC3C(=O)NC(=O)C3N2Nc2ccccn2)ccc1O` (stereo not given): the composite z-score in assay [1] is -0.357; in assay [3], 0.205; in assay [4], 0.384; in assay [5] it was -0.108; in assay [6], -0.198; in assay [7] it was -0.117. Also, the composite z-score in assay [8] was 0.0258; in assay [9], 0.229; in [10] it was 0.297; in assay [11], 0.409; in assay [13] it was -0.0663; in [14], 0.0065. For the same molecule, the composite z-score in [15] was 0.121; in assay [16], -0.086; in [17], 0.241; in assay [18] it was -0.352; in assay [19] it was 0.143; in assay [20] it was 0.0306. For the same molecule, in assay [2], the z-score came out at 0.294. The composite Z-score in assay [12] was 0.057 (inactive).
For `COC(=O)[C@]1(Cc2ccccc2N=[N+]=[N-])N=C(c2ccc(OCCCO)cc2)O[C@@H]1c1ccccc1`, the composite z-score in assay [1] is -0.296; in assay [3], -0.96; in [4] it was 0.279; in assay [5] it was 0.41; in assay [6], 0.0831; in [7], -0.111. Besides, the composite z-score was 0.534 in assay [8]; 0.738 in assay [9]; 0.41 in assay [10]; -0.274 in assay [11]; 0.0773 in assay [13]; -0.0487 in assay [14]. For the same molecule, the composite z-score is 0.412 in assay [15]; 1.82 in assay [16]; 0.225 in [17]; 0.622 in assay [18]; -1.1 in assay [19]; 0.458 in assay [20]. Besides, the z-score in assay [2] was -3.3. Moreover, the composite Z-score in assay [12] was 0.747 (inactive).
As to `CC(C)C(CO)N1C(=O)[C@@H]2[C@H]3C(=O)OCC=C[C@H]3OC23C=CCN(CCN2CCOCC2)C(=O)[C@@H]13` (stereo not given in full), the composite z-score is -0.0831 in [1]; -0.0025 in [3]; -0.229 in [4]; -1.32 in assay [5]; -0.176 in assay [6]; -0.0709 in [7]. In addition, the composite z-score was -0.0719 in [8]; -0.128 in [9]; 0.451 in assay [10]; -0.36 in assay [11]; -0.125 in assay [13]; -0.164 in assay [14]. Also, the composite z-score in assay [15] is -0.111; in assay [16], -0.332; in [17], -0.0765; in assay [18] it was 0.0784; in assay [19], 0.446; in assay [20] it was 0.166. Moreover, the z-score in [2] is -0.911. Moreover, the composite Z-score in [12] was -0.0157 (inactive).
On to `COc1cc(NN2C(C(O)c3ccc(I)cc3)C=CC3C(=O)N(C)C(=O)C32)cc(OC)c1OC` (stereo not given), for which the composite z-score was 0.539 in [1]; -0.379 in assay [3]; 0.143 in [4]; 0.476 in assay [5]; 0.0077 in assay [6]; 0.289 in assay [7]. Also, the composite z-score in assay [8] is -0.0247; in assay [9], 0.917; in assay [10] it was -0.161; in assay [11], -0.166; in [13] it was 0.163; in [14] it was 0.0586. The composite z-score in assay [15] was 0.783; in assay [16] it was 1.63; in assay [17], 0.189; in assay [18], 0.144; in assay [19], -0.946; in assay [20], 0.0133. The z-score in [2] was -1.32. The composite Z-score in assay [12] is 0.466 (inactive).
`C=CCOC(=O)[C@@H]1[C@H]2C(=O)O[C@H](c3ccccc3)[C@H](c3ccccc3)N2[C@H](c2ccc(OCCOC(=O)[C@@H]3C[C@@H]4C(=O)N[C@@H](CCCCNC(C)=O)C(=O)N4[C@@H]3c3ccc(O)cc3)cc2)[C@@]12C(=O)Nc1ccc(I)cc12`: the composite z-score is 1.41 in assay [1]; 0.722 in assay [3]; 0.743 in assay [4]; -0.342 in assay [5]; -0.0684 in [6]; 0.0098 in assay [7]. Also, the composite z-score was -0.192 in assay [8]; 0.6 in [9]; 0.831 in assay [10]; -0.427 in assay [11]; 0.844 in assay [13]; -0.0458 in assay [14]. The composite z-score in assay [15] came out at 0.5; in assay [16], 1.86; in [17], 0.705; in [18] it was 1.29; in assay [19], 0.986; in assay [20] it was 1.15. Further, in [2], the z-score is -0.66. The composite Z-score in assay [12] is 1.48 (inactive).
As for `O=c1c2ccc(Br)cc2nc(-c2ccccc2)n1Cc1cccc(O)c1`, the composite z-score is -0.128 in [1]; 0.194 in assay [3]; 2.32 in assay [4]; 0.756 in assay [5]; 0.0438 in [6]; -0.305 in [7]. Besides, the composite z-score in assay [8] was -0.218; in assay [9], 2.51; in assay [10] it was 1.8; in assay [11], 0.757; in assay [13] it was 0.103; in assay [14], 0.138. In addition, the composite z-score in assay [15] is 0.711; in [16], 1.46; in assay [17] it was 1.3; in assay [18], 0.772; in assay [19], 0.182; in assay [20] it was 0.988. In [2], the z-score was -0.153. The composite Z-score in assay [12] is 0.906 (inactive).
For `N#Cc1ccc(NN2C(C(O)c3ccco3)C=CC3C(=O)N(c4ccccc4)C(=O)C32)cc1` (stereo not given), the composite z-score in assay [1] was -0.345; in [3], -0.0879; in assay [4], 0.144; in [5], -0.539; in assay [6], 0.0012; in assay [7] it was -0.0035. For the same molecule, the composite z-score in assay [8] was 0.531; in assay [9] it was -0.247; in assay [10] it was 0.518; in [11], 0.488; in assay [13], 0.188; in assay [14], -0.0148. The composite z-score came out at 0.89 in assay [15]; 1.5 in assay [16]; 0.687 in assay [17]; 0.0163 in [18]; 0.111 in [19]; 0.458 in [20]. The z-score in assay [2] is -0.36. The composite Z-score in [12] was 0.499 (inactive).
Turning to `CN(C)CCCCNC(=O)[C@H]1C[C@H]2C(=O)N[C@@H](CCCC[N+](C)(C)C)C(=O)N2[C@H]1c1cccc(OCCO)c1`, the composite z-score in assay [1] was 1.37; in assay [3] it was 0.206; in [4] it was 0.285; in assay [5], -0.166; in assay [6], -0.0792; in [7] it was 0.13. The composite z-score is 0.0286 in assay [8]; 0.116 in [9]; 0.112 in assay [10]; -0.355 in [11]; -0.0774 in assay [13]; -0.112 in assay [14]. The composite z-score in assay [15] was 0.798; in assay [16] it was 0.726; in [17], 0.448; in [18] it was 1.15; in [19] it was 1.23; in assay [20] it was 1. In addition, the z-score in assay [2] was -0.156. Also, the composite Z-score in [12] is 2.15 (inactive).
